miR122 inh = activators of miR-122 sensor in Huh7 cells | Huh7 psiCHECK-miR122 Renilla luciferase sensor, 48 h | activation, % at 12.5 µM | 340,000 tested, 0.14% active | AID 623901;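 active = mean activation of 30% or more, with every replicate also reaching 30%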;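 note: 0% = median of neutral control wells and 100% = median of positive control wells; higher luciferase signal means stronger suppression of miR-122 activity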
Starred values were filed as active, the others as inactive. Shown is part of a subset that was picked to be rich in hits.

SMILES	miR122 inh
CCCC#Cc1cnc2c(c1)C(=O)N([C@@H](C)CO)C[C@H](C)[C@@H](CN(C)C(=O)Cc1ccccc1)O2	-6
COCC#Cc1cnc2c(c1)C(=O)N([C@@H](C)CO)C[C@H](C)[C@H](CN(C)C(=O)Nc1ccc(OC)cc1)O2	-23
COCC(=O)N(C)C[C@H]1Oc2cc(-c3cncnc3)ccc2S(=O)(=O)N([C@@H](C)CO)C[C@@H]1C	-3
COc1cccc(CNC(=O)C[C@@H]2CC[C@H]3[C@H](COc4ccc(NS(=O)(=O)c5ccccc5F)cc4C(=O)N3C)O2)c1	37*
CCCCCOC(=O)c1[nH]c2c(c1C)C(=O)CC(c1ccco1)C2 (stereo not drawn)	-121
Oc1c(Cl)cc(Cl)cc1/C=N/Nc1ncc(Br)cn1	62*
C[C@H](CO)N1C[C@H](C)[C@H](CN(C)C(=O)c2ccccc2F)Oc2ncc(C#Cc3ccc(F)cc3)cc2C1=O	-6
CC(C)CC#Cc1cnc2c(c1)C(=O)N([C@H](C)CO)C[C@H](C)[C@@H](CN(C)S(=O)(=O)c1ccccc1)O2	-18
Cc1ccc(S(=O)(=O)N(C)C[C@@H]2Oc3ncc(C#Cc4cccc(F)c4)cc3C(=O)N([C@H](C)CO)C[C@@H]2C)cc1	13
C[C@@H]1CN([C@@H](C)CO)S(=O)(=O)c2ccc(C#Cc3ccccc3)cc2O[C@H]1CN(C)C(=O)Nc1ccccc1	0
CCCCCCCCCCn1c2c(c(=N)c3c1CCC3)CCC2	66*
CCCNC(=O)N(C)C[C@@H]1Oc2ncc(C#CCC3CCCC3)cc2C(=O)N([C@H](C)CO)C[C@H]1C	1
C[C@H](CO)N1C[C@H](C)[C@H](CN(C)C(=O)c2ccc(F)cc2)Oc2ncc(C3=CCCCC3)cc2C1=O	3
CC(C)CC#Cc1cnc2c(c1)C(=O)N([C@@H](C)CO)C[C@@H](C)[C@@H](CN(C)C(=O)NC1CCCC1)O2	14
CCCNC(=O)N(C)C[C@@H]1Oc2cc(C#CC(C)C)ccc2S(=O)(=O)N([C@H](C)CO)C[C@H]1C	-10
COc1cccc(-c2nn(-c3ccccc3)cc2CO)c1	34*
COCC#Cc1cnc2c(c1)C(=O)N([C@@H](C)CO)C[C@@H](C)[C@@H](CN(C)Cc1ccccc1)O2	0
COc1ccc(C#Cc2ccc([C@H]3[C@H](CO)N4CCCCN(C(=O)Nc5ccccc5)C[C@@H]34)cc2)cc1	35*
COCC(=O)N(C)C[C@H]1Oc2cc(C#CC3CC3)ccc2S(=O)(=O)N([C@@H](C)CO)C[C@H]1C	5
C[C@@H]1CN([C@H](C)CO)S(=O)(=O)c2ccc(-c3ccc(C(=O)N(C)C)cc3)cc2O[C@@H]1CN(C)C	4
CC(=O)N(C)C[C@@H]1Oc2cc(C#CC3(O)CCCC3)ccc2S(=O)(=O)N([C@@H](C)CO)C[C@H]1C	3
C[C@H](CO)N1C[C@H](C)[C@@H](CN(C)Cc2cccnc2)Oc2ncc(-c3ccc(F)cc3)cc2C1=O	0
C[C@H]1CN([C@@H](C)CO)S(=O)(=O)c2ccc(C#CC3CC3)cc2O[C@H]1CN(C)C(=O)C1CC1	-14
C[C@@H]1CN([C@@H](C)CO)C(=O)c2cc(C3=CCCCC3)cnc2O[C@@H]1CN(C)Cc1ccccc1C(=O)O	4
C[C@@H]1CN([C@@H](C)CO)C(=O)c2cccc(NC(=O)c3ccc(-c4nccs4)cc3)c2O[C@H]1CN(C)Cc1ccc2c(c1)OCO2	38*
SMILES	miR122 inh
C[C@@H]1CN([C@H](C)CO)C(=O)c2cc(-c3ccc(F)cc3)cnc2O[C@H]1CN(C)CC1CCOCC1	0
Cc1cccc(NC(=O)Nc2ccc3c(c2)C(=O)N(C)[C@H]2CC[C@@H](CC(=O)NCc4ccccc4Cl)O[C@H]2CO3)c1	37*
COc1ccc(-c2cnc3c(c2)C(=O)N([C@H](C)CO)C[C@@H](C)[C@@H](CN(C)Cc2ccccn2)O3)cc1	1
CN1C(=O)c2cc(NC(=O)c3cccc(C(F)(F)F)c3)ccc2OC[C@H]2O[C@H](CC(=O)NCCN3CCCC3)CC[C@H]21	65*
CCC(=O)N(C)C[C@H]1Oc2cc(-c3cccnc3)ccc2S(=O)(=O)N([C@@H](C)CO)C[C@@H]1C	-7
C[C@H](CO)N1C[C@H](C)[C@@H](CN(C)Cc2ccccc2)Oc2cc(-c3cncnc3)ccc2S1(=O)=O	-1
C[C@H](CO)N1C[C@H](C)[C@H](CN(C)C(=O)C2CC2)Oc2cc(-c3ccncc3)ccc2S1(=O)=O	5
Cc1ccc(-c2ccc3c(c2)O[C@H](CN(C)C(=O)CC2CC2)[C@H](C)CN([C@@H](C)CO)S3(=O)=O)cc1	53*
C[C@@H]1CN([C@H](C)CO)S(=O)(=O)c2ccc(-c3ccc(C#N)cc3)cc2O[C@H]1CN(C)C(=O)C1CC1	-25
C[C@H](CO)N1C[C@H](C)[C@H](CN(C)C(=O)Cc2ccccn2)Oc2ncc(-c3cccc(C(=O)N(C)C)c3)cc2C1=O	-5
O=C1CC(c2ccco2)CC(O)=C1C=Nc1cc(Cl)ccc1O (stereo not drawn)	31*
CNC[C@H]1Oc2cc(C#Cc3cccc(F)c3)ccc2S(=O)(=O)N([C@H](C)CO)C[C@@H]1C	9
COc1ccc(NC(=O)Nc2cccc3c2O[C@H](CN(C)Cc2ccc4c(c2)OCO4)[C@@H](C)CN([C@@H](C)CO)C3=O)cc1	-96
CC(=O)Oc1ccc2c(c1)C(=O)c1ccccc1CO2	35*
C[C@H](CO)N1C[C@H](C)[C@H](CN(C)Cc2cccc(C(=O)O)c2)Oc2ncc(C#CCc3ccccc3)cc2C1=O	-10
CCCNC(=O)N(C)C[C@H]1Oc2cc(-c3ccccc3)ccc2S(=O)(=O)N([C@H](C)CO)C[C@@H]1C	-32
CO[C@H]1CN(C)C(=O)c2ccc(NC(=O)c3ccccc3)cc2OC[C@H](C)N(C)C[C@H]1C	-2
CC(=O)Nc1ccc(S(=O)(=O)Nc2cccc(-c3nc4ccccc4o3)c2)cc1	-138
CC(C)CC#Cc1cnc2c(c1)C(=O)N([C@H](C)CO)C[C@@H](C)[C@@H](CN(C)C(=O)Nc1ccccc1F)O2	-1
COc1cnc(-c2ccccn2)nc1Sc1ccccc1Cl	39*
CCS(=O)(=O)Nc1ccc2c(c1)C(=O)N(C)C[C@@H](OC)[C@H](C)CN(Cc1cccnc1)[C@H](C)CO2	0
COC(=O)C[C@H]1CC[C@H]2[C@H](COc3ccc(NS(=O)(=O)c4ccc(F)cc4)cc3C(=O)N2C)O1	37*
COCC#Cc1cnc2c(c1)C(=O)N([C@H](C)CO)C[C@@H](C)[C@H](CN(C)C(=O)C1CCOCC1)O2	4
C[C@H]1CN([C@@H](C)CO)C(=O)c2cc(C#Cc3ccccc3F)cnc2O[C@@H]1CN(C)C(=O)C1CCOCC1	-2
C[C@@H]1CN([C@H](C)CO)C(=O)c2cccc(NC(=O)c3cnccn3)c2O[C@@H]1CN(C)C(=O)Nc1cccc2ccccc12	-95
SMILES	miR122 inh
COc1ccc(S(=O)(=O)Nc2cc(Cl)ccc2OC)cc1	-138
Cc1ccccc1-c1cnc2c(c1)C(=O)N([C@H](C)CO)C[C@@H](C)[C@@H](CN(C)C(=O)c1ccccc1)O2	5
CO[C@H]1CN(C)C(=O)c2cc(NC(C)=O)ccc2OC[C@H](C)N(C(=O)c2ccccc2)C[C@@H]1C	1
CC(=O)N(C)C[C@H]1[C@H](c2ccc(-c3cccnc3)cc2)[C@@H](CO)N1C(=O)C1CC1	-125
C[C@H](CO)N1C[C@H](C)[C@H](CN(C)CC2CCOCC2)Oc2cc(C#C[C@@H](C)O)ccc2S1(=O)=O	3
CO[C@H]1CN(C)C(=O)c2cc(NC(=O)c3ccc(F)cc3)ccc2OC[C@H](C)N(C)C[C@H]1C	1
C[C@@H]1CN([C@@H](C)CO)S(=O)(=O)c2ccc(C#C[C@@H](C)O)cc2O[C@@H]1CN(C)C	6
